Records with an inconclusive call do not appear. The source made the active and inactive calls. The call rests on the fitted dose curve; in most records, active means well fitted inhibition curve with a large enough effect; inconclusive means small, poorly fitted or top-dose-only effect; inactive means no such curve, though single readings can be large or run the other way.
assay: qHTS assay for measurement of the activity of small molecule inhibitors on Zika virus induced Caspase-3 activity in human iPSC derived neural progenitor cells (hNPCs) (AID 1224857); settings: hNPCs ZIKV-induced caspase-3/7, Caspase-Glo luminescence, 6 h; series mostly up to 45.7 µM; activity change, negative = inhibition: at the top concentration; further: % of control where 0% means no effect; nearly all actives have a fitted effect of over 65% in size
How it was run: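 Zika virus (2 FFU/cell) infection of human iPSC-derived NPCs, 6 h, following 1 h compound preincubation. Read-out: Caspase-Glo 3/7 luminescence.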

Compound	activity change, negative = inhibition
CC(=O)NCCC(=O)N[C@@H](CCC(N)=O)C(=O)N[C@@H](CO)C(=O)N[C@@H](CCC(N)=O)C(=O)N[C@@H](CCC(N)=O)C(=O)N[C@H](C(=O)N[C@@H](Cc1ccccc1)C(=O)N[C@]1(C)CCCCCCC=CCCC[C@@](C)(C(=O)N[C@@H](CCC(N)=O)C(=O)N[C@@H](CC(N)=O)C(N)=O)NC(=O)[C@H](CC(C)C)NC(=O)[C@H](CC(C)C)NC(=O)[C@@H](CCCNC(=N)N)NC(=O)[C@H](Cc2c[nH]c3ccccc23)NC(=O)[C@H](CC(C)C)NC(=O)[C@H](CC(N)=O)NC1=O)[C@H](C)O	-29.3% (inactive)
COc1cc2nccc(Oc3ccc(NC(=O)Nc4cc(C)on4)c(Cl)c3)c2cc1OC	17.1% (inactive)
CC[C@H](C=C[C@@H](C)[C@H]1CC[C@H]2[C@@H]3CC=C4C[C@@H](O)CC[C@]4(C)[C@@H]3CC[C@]12C)C(C)C	-12% [at 20.5 µM] (inactive)

assay: qHTS assay for measurement of the activity of small molecule inhibitors on Zika virus induced Caspase-3 activity in human astrocytoma cells (AID 1224859); settings: SNB-19 ZIKV-induced caspase-3/7, luminescence, 6 h; series mostly up to 45.7 µM; activity change, negative = inhibition: at the top concentration; further: potency means the concentration at half of the fitted maximal effect;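 on activity change, negative = inhibition: plate controls were ZIKV-infected untreated cells for no effect and uninfected cells for full effect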
How it was run: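 Caspase activation in ZIKV-infected SNB-19 cells (2 FFU/cell, 6 h) measured by Caspase-Glo 3/7 luminescence after 30 min RT; compound pre-incubated 1 h; normalised to uninfected and infected controls.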

Compound	activity change, negative = inhibition	Potency
O=[N+]([O-])c1ccc(Nc2ccccc2-c2ccccc2)c2nonc12	-2.08% (inactive)	–
CCC(=C(CC)c1ccc(O)cc1)c1ccc(O)cc1	30.1% (inactive)	–
C=C1c2cccc(O)c2C(O)=C2C(=O)[C@@]3(O)C(O)=C(C(N)=O)C(=O)[C@@H](N(C)C)[C@@H]3[C@@H](O)[C@H]12	-2.6% (inactive)	–
CC(=O)NCCC(=O)N[C@@H](CCC(N)=O)C(=O)N[C@@H](CO)C(=O)N[C@@H](CCC(N)=O)C(=O)N[C@@H](CCC(N)=O)C(=O)N[C@H](C(=O)N[C@@H](Cc1ccccc1)C(=O)N[C@]1(C)CCCCCCC=CCCC[C@@](C)(C(=O)N[C@@H](CCC(N)=O)C(=O)N[C@@H](CC(N)=O)C(N)=O)NC(=O)[C@H](CC(C)C)NC(=O)[C@H](CC(C)C)NC(=O)[C@@H](CCCNC(=N)N)NC(=O)[C@H](Cc2c[nH]c3ccccc23)NC(=O)[C@H](CC(C)C)NC(=O)[C@H](CC(N)=O)NC1=O)[C@H](C)O	53.2% (inactive)	–
COc1ccc2cc1Oc1ccc(cc1)C[C@H]1c3cc(c(OC)cc3CCN1C)Oc1c(OC)c(OC)cc3c1[C@H](C2)N(C)CC3	-0.521% (inactive)	–
CCC(c1ccc(O)cc1)C(CC)c1ccc(O)cc1 (stereo unspecified)	-2.62% (inactive)	–
Cc1ccc2c(c1)c1c(n2CCc2ccc(C)nc2)CCN(C)C1	74.8% (inactive)	–
CCCCC[C@H](O)C=C[C@H]1[C@H](O)CC(=O)[C@H]1CCCCCCC(=O)O	-7.25% (inactive)	–
O=c1[nH]c(=O)n([C@H]2C[C@@H](O)[C@@H](CO)O2)cc1I	27.7% (inactive)	–
Cn1cc(-c2ccc3nnc(Sc4ccc5ncccc5c4)n3n2)cn1	13.5% (inactive)	–
Cc1ccc(NC(=O)Nc2cc(C(F)(F)F)ccc2F)cc1Nc1ccc2c(c1)NC(=O)C2=Cc1ccc[nH]1	-0.142% (inactive)	–
O=c1[nH]nc(OCCCc2ccc(Cl)cc2)c(NCc2cccnc2)c1Br	-5.3% (inactive)	–
CC(O)=C(C#N)C(=O)Nc1ccc(C(F)(F)F)cc1	–	1.18 µM (active)
CC(C)Oc1cc(Nc2nc(N[C@@H](C)c3ccc(F)cn3)ncc2Cl)[nH]n1	32.8% (inactive)	–
CCOC(=O)[C@@H](N)CCC(=O)N[C@@H](CSCc1ccccc1)C(=O)N[C@@H](C(=O)OCC)c1ccccc1	22.4% (inactive)	–
COc1ccc(CCN(C)CCCOc2ccc(S(=O)(=O)c3[nH]c4ccccc4c3C(C)C)cc2)cc1OC	-17.3% (inactive)	–
CCOC(=O)N1c2ccc(C(F)(F)F)cc2[C@@H](N(Cc2cc(C(F)(F)F)cc(C(F)(F)F)c2)C(=O)OC)C[C@H]1CC	22.1% (inactive)	–

Compound	activity change, negative = inhibition	Potency
O=C(CCCN1CCN(c2ccc(F)cc2)CC1)NC1c2ccccc2CSc2ccccc21 (stereo unspecified)	75.5% (inactive)	–
C[C@@H](O)[C@H]1C(=O)N2C(C(=O)OCOC(=O)C(C)(C)C)=C(SC3CN(C4=NCCS4)C3)[C@H](C)[C@H]12	-4.17% (inactive)	–
Oc1cc(O)cc(C=Cc2ccc(O)c(O)c2)c1	–	4.18 µM (active)
C#CCN(C)CC1=Cc2ccccc2Oc2ccccc21	-3.58% (inactive)	–
COc1cc(F)c(C(C)C)cc1-c1ccc(C(F)(F)F)cc1CN1C(=O)O[C@H](c2cc(C(F)(F)F)cc(C(F)(F)F)c2)[C@@H]1C	-9.35% (inactive)	–
O=C(Nc1ccc(OC(F)(F)F)cc1)c1sccc1NCc1ccnc2ccccc12	–	6.62 µM (active)
NC[C@H]1O[C@H](O[C@@H]2[C@@H](O)[C@@H](O[C@H]3O[C@H](CO)[C@@H](O)[C@H](N)[C@@H]3O)[C@H](N)C[C@@H]2N)[C@H](O)[C@@H](O)[C@H]1O	1.48% (inactive)	–
C=CC[N+]1([C@H]2C[C@H]3[C@@H]4CC[C@H]5C[C@H](O)[C@@H](N6CCOCC6)C[C@]5(C)[C@@H]4CC[C@]3(C)[C@H]2OC(C)=O)CCCC1	25.4% (inactive)	–
COc1cc2nccc(Oc3ccc(NC(=O)Nc4cc(C)on4)c(Cl)c3)c2cc1OC	24.2% (inactive)	–
c1ccc(CNc2nc(N3CCOc4ccccc43)nc3c2CCCC3)cc1	17.2% (inactive)	–
Clc1ccc(C2(c3ccc(-c4cn[nH]c4)cc3)CCNCC2)cc1	4.56% (inactive)	–
CC=C1C2C=C(C)CC1(N)c1ccc(=O)[nH]c1C2 (stereo unspecified)	8.76% (inactive)	–
O=C(Nc1ccccc1)Nc1ccc(-c2ccc(C(=O)[C@H]3CCC[C@H]3C(=O)O)cc2)cc1	39% (inactive)	–
CC[C@H](C=C[C@@H](C)[C@H]1CC[C@H]2[C@@H]3CC=C4C[C@@H](O)CC[C@]4(C)[C@@H]3CC[C@]12C)C(C)C	-3.06% [at 20.5 µM] (inactive)	–
CC=C(C(=CC)c1ccc(O)cc1)c1ccc(O)cc1	1.13% (inactive)	–
COc1ccc(-c2nc3ccc(C4=NNC(=O)CC4C)cc3[nH]2)cc1 (stereo unspecified)	12.2% (inactive)	–

From PubChem BioAssay (NCATS)
